{"source": "PubChem BioAssay AID463173", "about": "(ICCB-Longwood Screening Facility, Harvard Medical School, 2010)", "note": "Out of some 52,000 compounds screened, about 4,300 (8.3%) were called active. Cut-off read from the data, not from the text of the source: active = survival mostly below about 52% (no sharp cut-off); inactive = mostly above about 56%. The full list was thinned out, with actives kept by preference.", "data": [{"test_system": "DeltatarO mutant", "test": "growth inhibition of S. aureus wild type versus tarO mutant, primary screen, teichoic acid synthesis inhibitors, RN4220, OD600 (AID 463173)", "details": "OD600, 18 h, stronger effect = lower value, concentration not given here", "values": [{"smiles": "Cc1ccc(OCC(=O)N2CCN(Cc3ccc(F)cc3)CC2)cc1", "survival": "156% (inactive)"}, {"smiles": "CCOc1ccc2nc(NC(=O)c3cccn(Cc4ccccc4Cl)c3=O)sc2c1", "survival": "87% (inactive)"}, {"smiles": "O=c1c2ccccc2nc(/C=C/c2ccccc2O)n1-c1ccc(Br)cc1", "survival": "41% (active)"}, {"smiles": "COC1=CC23CCN(C)C(Cc4ccc(OC)c(O)c42)C3=CC1=O", "note": "(stereo not given)", "survival": "84% (inactive)"}, {"smiles": "Cc1ccccc1-n1c(/C=C/c2c(C)[nH]c3ccccc23)nc2ccccc2c1=O", "survival": "18% (active)"}, {"smiles": "Cc1cccc(-n2c(/C=C/c3ccccc3O)nc3ccccc3c2=O)c1", "survival": "0% (active)"}, {"smiles": "COc1cccc(-n2c(/C=C/c3cccc(C)c3)nc3ccccc3c2=O)c1", "survival": "0% (active)"}, {"smiles": "CN1CCc2cc3c(c4c2C1Cc1ccccc1-4)OCO3", "note": "(stereo not given)", "survival": "12% (active)"}, {"smiles": "CN(C)C(=O)Oc1cccc2cccnc12", "survival": "76% (inactive)"}, {"smiles": "CCCC1=Nc2cc(C(=O)NCCCN(CC)CC)ccc2Sc2ccccc21", "survival": "138% (inactive)"}, {"smiles": "CCOc1ccc2nc(NC(=O)c3cccn(Cc4ccccc4)c3=O)sc2c1", "survival": "94% (inactive)"}, {"smiles": "CCN(CC)C(=O)c1ccc(NC(=O)Cn2nc(-c3ccc(C)cc3)c3ccccc3c2=O)cc1", "survival": "50% (inactive)"}, {"smiles": "Cc1oc(-c2ccccc2Cl)nc1CN1C(=O)CN=C(c2ccccc2)c2cc(Cl)ccc21", "survival": "77% (inactive)"}, {"smiles": "Cc1cc(-n2c(/C=C/c3cccs3)nc3ccccc3c2=O)ccc1Br", "survival": "104% (inactive)"}, {"smiles": "OC1CCNC2CCCCC12", "note": "(stereo not given)", "survival": "94% (inactive)"}, {"smiles": "CCOc1ccc(CN(CCc2ccc3c(c2)OCO3)Cc2cccc(OC)c2)cc1", "survival": "44% (inactive)"}, {"smiles": "CCc1ccc(-n2nc(C)c3c2NC(=O)CSC3c2ccc(C(=O)OC)cc2)cc1", "note": "(stereo not given)", "survival": "64% (inactive)"}, {"smiles": "CCN(CC)C(=O)c1ccc(NC(=O)CCn2nc(-c3ccc(Cl)cc3)c3ccccc3c2=O)cc1", "survival": "47% (active)"}, {"smiles": "Cn1cc(/C=C/c2nc3ccccc3c(=O)n2-c2ccccc2)c2ccccc21", "survival": "77% (inactive)"}, {"smiles": "CN1C(=O)C(Cc2cccs2)C(=O)N(C)C1=O", "survival": "80% (inactive)"}, {"smiles": "O=c1c2ccccc2nc(/C=C/c2ccccc2)n1-c1ccccc1F", "survival": "69% (inactive)"}, {"smiles": "CC1(C)CC(NC(=O)CN2CCCC2=O)CC(C)(C)N1", "survival": "79% (inactive)"}, {"smiles": "CCOc1ccccc1NC(=O)c1cccn(Cc2ccccc2C)c1=O", "survival": "70% (inactive)"}, {"smiles": "Cc1ccc(OCC(=O)N2CCN(CCc3ccncc3)CC2)cc1", "survival": "86% (inactive)"}, {"smiles": "CCOc1ccccc1CN(CCc1ccc2c(c1)OCO2)Cc1ccc(CC)cc1", "survival": "111% (inactive)"}, {"smiles": "O=C(COc1ccc2ccccc2c1)N1CCN(Cc2ccncc2)CC1", "survival": "67% (inactive)"}, {"smiles": "COc1ccc(Br)cc1C1SCC(=O)Nc2c1c(C)nn2-c1ccccc1C", "note": "(stereo not given)", "survival": "43% (inactive)"}, {"smiles": "O=c1c2ccccc2nc(/C=C\\c2ccccc2F)n1-c1ccc(O)cc1", "survival": "67% (inactive)"}, {"smiles": "COc1ccc(OC)c(C(c2c(O)c3ccccc3oc2=O)c2c(C)n(C)n(-c3ccccc3)c2=O)c1", "note": "(stereo not given)", "survival": "56% (inactive)"}, {"smiles": "CN1C2CCC1CC(OC(=O)C1(c3ccccc3)CCCC1)C2", "note": "(stereo not given)", "survival": "116% (inactive)"}, {"smiles": "COc1ccc(-c2nc(CN3C(=O)CN=C(c4ccccc4Cl)c4cc(Cl)ccc43)c(C)o2)cc1OC", "survival": "63% (inactive)"}, {"smiles": "COc1ccccc1-n1c(/C=C/c2ccccc2)nc2ccccc2c1=O", "survival": "67% (inactive)"}, {"smiles": "COc1ccc(NC(=O)CCc2nc(C3=CCN(Cc4cccc(C)c4)CC3)no2)c(OC)c1", "survival": "91% (inactive)"}, {"smiles": "CCCCC12CN3CC(C)(CN(C1)C3c1ccccn1)C2=O", "note": "(stereo not given)", "survival": "79% (inactive)"}, {"smiles": "Cc1ccnc(NS(=O)(=O)c2ccc(N=Cc3c(O)n(C)c(=O)n(C)c3=O)cc2)n1", "survival": "93% (inactive)"}, {"smiles": "Cc1ccc2c(c1)C(Cc1nc3ccccc3c(=O)n1-c1ccc(Br)cc1)C(=O)N2", "note": "(stereo not given)", "survival": "73% (inactive)"}, {"smiles": "CC(=O)Nc1c(O)[nH]c(=S)[nH]c1=O", "survival": "103% (inactive)"}, {"smiles": "O=c1c2ccccc2nc(/C=C/c2cccc3ccccc23)n1-c1ccc(Cl)cc1", "survival": "78% (inactive)"}, {"smiles": "CCCC1=Nc2cc(C(=O)NC3CCC(C)CC3)ccc2Sc2ccccc21", "note": "(stereo not given)", "survival": "39% (active)"}, {"smiles": "N#CC(C#N)=Cc1sc2ccccc2c1Cl", "survival": "93% (inactive)"}, {"smiles": "Cc1ccc(-n2c(/C=C\\c3ccc(F)cc3)nc3ccccc3c2=O)cc1Cl", "survival": "90% (inactive)"}, {"smiles": "Cc1ccc(C(C)C)c(OCC(=O)N2CCN(CCc3ccncc3)CC2)c1", "survival": "42% (active)"}, {"smiles": "CCOc1ccc(CN2C(=O)c3ccccc3Sc3ccc(C(=O)N4CCC5(CC4)OCCO5)cc32)cc1", "survival": "74% (inactive)"}, {"smiles": "Cc1cccc(-n2c(/C=C/c3cn(C)c4ccccc34)nc3ccccc3c2=O)c1", "survival": "21% (active)"}, {"smiles": "CC(C)n1cc(C(=O)N(C2CC2)C(C(=O)NC2CCCC2)c2ccccc2)cn1", "note": "(stereo not given)", "survival": "101% (inactive)"}, {"smiles": "Nc1c(C(=O)Nc2ccc(Cl)cc2)sc2nc3c(cc12)N1CCC3CC1", "survival": "55% (inactive)"}, {"smiles": "OC1(c2cccc(F)c2)CC2CCC(C1)N2Cc1nnnn1CCc1ccccc1", "note": "(stereo not given)", "survival": "85% (inactive)"}, {"smiles": "Cc1ccc(Cn2cccc(C(=O)Nc3nc4ccc(C)cc4s3)c2=O)cc1", "survival": "117% (inactive)"}, {"smiles": "N#Cc1cc2c(nc1SCC(=O)Nc1ccc(F)c(Cl)c1)C1CCN2CC1", "survival": "-2% (active)"}, {"smiles": "N#Cc1cc(F)c(N2CCNCC2)cc1Cl", "survival": "74% (inactive)"}, {"smiles": "O=C1CC(c2cccnc2)Nc2ccc3ccccc3c21", "note": "(stereo not given)", "survival": "86% (inactive)"}, {"smiles": "O=C(c1ccc2c(c1)N(Cc1ccc(F)cc1Cl)C(=O)c1ccccc1S2)N1CCC2(CC1)OCCO2", "survival": "101% (inactive)"}, {"smiles": "Cc1cc(C)cc(OCC(=O)Nc2ccc(Cl)cc2C(=O)c2ccccc2)c1", "survival": "82% (inactive)"}, {"smiles": "N#Cc1cccc(NC(=O)CSc2nc3c(cc2C#N)N2CCC3CC2)c1", "survival": "88% (inactive)"}, {"smiles": "CN1CCN(c2oc(-c3ccc(COc4ccccc4)o3)nc2C#N)CC1", "survival": "41% (active)"}, {"smiles": "O=C(Nc1ccc(Br)cc1C(=O)c1ccccc1Cl)c1ccc(Br)cc1", "survival": "144% (inactive)"}, {"smiles": "O=C(Nc1ccc2c(c1)OCCO2)c1cccn(Cc2cccc([N+](=O)[O-])c2)c1=O", "survival": "94% (inactive)"}, {"smiles": "COc1ccc(C(c2c(O)c3ccccc3oc2=O)c2c(C)n(C)n(-c3ccccc3)c2=O)cc1", "note": "(stereo not given)", "survival": "57% (inactive)"}, {"smiles": "Cc1n[nH]c(C)c1CCN", "survival": "80% (inactive)"}, {"smiles": "COc1ccc(-c2nc(CN3C(=O)CN=C(c4ccccc4)c4ccccc43)c(C)o2)cc1OC", "survival": "97% (inactive)"}, {"smiles": "Cc1ccc(Cn2cccc(C(=O)Nc3cc([N+](=O)[O-])ccc3C)c2=O)cc1", "survival": "82% (inactive)"}, {"smiles": "Cc1ccc(-n2c(/C=C/c3cccc(C(F)(F)F)c3)nc3ccccc3c2=O)cc1", "survival": "72% (inactive)"}, {"smiles": "C=CCN1C(=O)CN=C(c2cccs2)c2c1sc1c2CCC1", "survival": "92% (inactive)"}, {"smiles": "CCN(CC)CCSc1nc2ccccc2c(=O)n1-c1ccc(Cl)cc1", "survival": "148% (inactive)"}, {"smiles": "Cc1c(C(c2ccc(O)cc2)c2c(O)c3ccccc3oc2=O)c(=O)n(-c2ccccc2)n1C", "note": "(stereo not given)", "survival": "47% (active)"}, {"smiles": "O=C(COc1ccccc1[N+](=O)[O-])N1CCN(CCc2ccncc2)CC1", "survival": "90% (inactive)"}, {"smiles": "O=C(CNC1CCCCC1)N1CCC2(CC1)OCCO2", "survival": "116% (inactive)"}, {"smiles": "CC(C)(C)c1ccc(OCC(=O)Nc2ccc(Cl)cc2C(=O)c2ccccc2)cc1", "survival": "70% (inactive)"}, {"smiles": "Cc1ccc(-c2nc(CN3C(=O)CN=C(c4ccccc4)c4ccccc43)c(C)o2)cc1", "survival": "49% (inactive)"}, {"smiles": "COc1ccccc1NC(=O)N(Cc1ccc2c(c1)OCO2)C1CCN(Cc2ccccc2)CC1", "survival": "88% (inactive)"}, {"smiles": "Cc1[nH]c2c(C)cccc2c1CCN", "survival": "37% (active)"}, {"smiles": "Cc1ccc(-n2nc(C)c3c2NC(=O)CSC3c2ccc(O)cc2)cc1Cl", "note": "(stereo not given)", "survival": "73% (inactive)"}, {"smiles": "COc1cccc(/C=C/c2nc3ccccc3c(=O)n2-c2ccc(Cl)cc2)c1OC", "survival": "88% (inactive)"}, {"smiles": "CC1CN2CCC3=C(CCCC3)C2(C)C1", "note": "(stereo not given)", "survival": "77% (inactive)"}, {"smiles": "CC(N)Cc1cn(Cc2ccccc2)c2ccccc12", "note": "(stereo not given)", "survival": "112% (inactive)"}]}]}
